The results in this text go back to PubChem BioAssay (NCATS).

Structures are written as SMILES. Values joined by “and” are separate entries in the source; they are usually repeats but may differ in a detail not shown here. Equal entries are not always repeated. Unmarked numbers belong to inactive results. Records with an inconclusive call do not appear. Active and inactive are the calls of the source. Unless noted, calls follow the shape of the dose curve; as a rule, active = well fitted curve in the direction sought with a large enough effect; inconclusive = small, poorly fitted or top-dose-only effect, or another doubt; inactive = no such curve, though single readings can be large; an effect the other way counts as inactive or inconclusive.

The nature of experiment [1]: Cell Viability - HUV-EC-C (AID 542).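 Also: cells exposed to compound for 40 hours; % is scaled to controls: 0 for no effect and ±100 for the full control effect; nearly all actives have a fitted effect of over 35% in size.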 The procedure, abridged:
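Decrease in cellular ATP, quantified by luciferase luminescence, reflects toxicity in normal human vascular endothelial HUV-EC-C cells given compound for 40 hr in complete culture medium. Values are AC50s from concentration-response curves.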

Experiment [2] is described as follows: Cellular Toxicity (caspase-3) HepG2 (AID 654).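 Also: cells exposed to compound for 16 hours before reading; 0% = DMSO alone and 100% = caspase signal from 100 µM tamoxifen.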 The procedure, abridged: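 qHTS, HepG2, 1500 cells/well, complete medium; cpd 16 h 37 °C; Caspase-Glo 3/7, 20 min RT; lum. Norm: DMSO vs 100 uM tamoxifen; AC50 Hill fit.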
The nature of experiment [3]: Cellular Toxicity (caspase-3) MRC-5 (AID 659).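 Also: 0% = DMSO basal and 100% = 10 µM staurosporine.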 In a few lines: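 Concentration-dependent caspase 3/7 activation is measured in human normal lung fibroblasts (MRC-5) following 16-hour treatment. AC50 values come from standard Hill-equation modeling of luminescence normalized to DMSO and 10 uM staurosporine.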
The nature of experiment [4]: Cellular Toxicity (caspase-3) Mesangial (AID 660).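 Also: combined caspase 3 and 7 activity read by Caspase-Glo luminescence; cells exposed to compound for 16 h before the caspase read.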 In a few lines: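 Concentration-response qHTS: compound-induced rise in caspase 3/7 luminescence in human mesangial cells after 16 h, normalized to DMSO and 100 uM tamoxifen controls.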
The nature of experiment [5]: Cellular Toxicity (caspase-3) Hek293 (AID 664).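 Also: cells exposed to compound for 16 h at 37 °C before readout.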 Conditions: HEK293 caspase-3 activation, DMSO = 0%, 100 µM tamoxifen = 100%; at 92.2 µM (top of the series). In a few lines: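 Activation of caspase-3/7 is measured as increased luminescence from cleaved peptide-aminoluciferin substrate in HEK293 cells treated 16 hours at 37 °C. AC50 values come from Hill-equation fits of concentration-response data.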

A short description of experiment [6]: Cellular Toxicity (caspase-3) NIH 3T3 (AID 666).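 Also: caspase signal read after 16 h compound exposure; 0% = DMSO basal and 100% = 100 µM tamoxifen stimulation.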 In a few lines: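 Concentration-response qHTS in NIH 3T3 mouse fibroblasts scores caspase-3/7 activation as rising luminescence after 16 hr compound exposure. Signals are scaled between DMSO-only and 100 uM tamoxifen.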
A short description of experiment [7]: Cell Viability - LYMP1-003 - Assay at 40 hr (AID 964). Also: % is scaled to controls: 0 for no effect and ±100 for the full control effect; nearly all actives have a fitted effect of over 60% in size. The procedure, abridged: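 This qHTS cytotoxicity screen treats human lymphoblastoid cells (LYMP1-003) with compounds for 40 hr and quantifies cellular ATP via luciferase luminescence.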
Experiment [8] in a line: Cell Viability - LYMP2-004 (AID 966).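 Also: plate controls were DMSO only for no effect and tetraoctylammonium bromide control for full effect; nearly all actives have a fitted effect of over 65% in size.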 In a few lines: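 Acute toxicity is scored as a concentration-dependent drop in intracellular ATP, quantified by luciferase luminescence, in human lymphoblastoid cells exposed to compound for 24 hr. AC50 derives from Hill-equation modelling.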
Experiment [9] in a line: Cell Viability - LYMP2-011 (AID 969).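 Also: 0% = DMSO only and full inhibition = 92 µM tetraoctylammonium bromide; nearly all actives have a fitted effect of over 60% in size.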 The procedure, abridged:
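Acute toxicity is scored as a concentration-dependent drop in intracellular ATP of a human lymphoblastoid line after 24 hr treatment. Values are AC50s modeled with the Hill equation.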

Experiment [10] is described as follows: Cell Viability - LYMP2-017 (AID 972).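 Also: cells exposed to compound for 24 hours at 37 °C; % is scaled to controls: 0 for no effect and ±100 for the full control effect; nearly all actives have a fitted effect of over 55% in size.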 In a few lines:
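Steps: plate 2500 lymphoblastoid cells per well; incubate 5 hr at 37 C; add compound across a concentration series and incubate 24 hr at 37 C; add CellTiter-Glo and read luminescence after 30 min at room temperature; fit Hill curves for AC50.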

The nature of experiment [11]: Cell Viability - LYMP2-026 (AID 989).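 Also: cells exposed to compound for 24 h at 37 °C; % is scaled to controls: 0 for no effect and ±100 for the full control effect; nearly all actives have a fitted effect of over 50% in size.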 In a few lines: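 Concentration-dependent loss of intracellular ATP in human lymphoblastoid cells after 24 hr at 37 C, quantified by luciferase luminescence. AC50 derived from standard Hill equation.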
For experiment [12], the target named is Vitamin D3 receptor (Homo sapiens) (UniProt P11473). The experiment in a line: qHTS assay for small molecule agonists of vitamin D receptor signaling (AID 588543; calls by dose curve;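 also: 0% = DMSO basal and 100% = reference agonist control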). The procedure, abridged:
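Reporter cells (HEK293T, VDR-UAS-bla) were seeded in medium with 2% charcoal-stripped serum and incubated 5 h, then compounds in concentration series were added for 16 h at 37 °C. Stimulation was scaled between DMSO basal and 50 nM 1α,25-dihydroxyvitamin D3.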

The nature of experiment [13]: qHTS assay for small molecule disruptors of the mitochondrial membrane potential - 1 hr assay (AID 651754; calls by dose curve; also: % is scaled to controls: 0 for no effect and ±100 for the full control effect; nearly all actives have a fitted effect of over 35% in size). The procedure, abridged:
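Steps: seed HepG2 cells and let attach overnight; pin-transfer compound or vehicle; incubate 1 hr at 37C; add Mito-MPS dye for 30 min; read two-channel fluorescence for monomer and aggregate forms.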
On the technique in general: In qHTS, concentration-response curves come from the screen itself.

Experiment [14] concerns the target Nuclear receptor ROR-gamma (Homo sapiens) (UniProt P51449). The experiment in a line: qHTS assay for small molecule antagonists of the retinoid-related orphan receptor gamma (ROR-gamma) signaling pathway (AID 651802).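 Also: CHO cells with doxycycline-induced ROR-gamma expression; luciferase reporter luminescence driven by ROR response element; % is scaled to controls: 0 for no effect and ±100 for the full control effect; nearly all actives have a fitted effect of over 60% in size.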 The procedure, abridged: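 Antagonism is scored as a fall in luminescence from a RORE-luciferase reporter in CHO cells expressing ROR under a TET-inducible promoter, measured 16hr after doxycycline induction in the presence of compound.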

Experiment [15] can be described thus: qHTS assay for small molecule agonists of the antioxidant response element (ARE) signaling pathway measured by Nrf2-dependant transcriptional activity (AID 720636; active = well fitted curve in the direction sought with a large enough effect in the repeat runs; an effect the other way counts as inactive or inconclusive;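 also: HepG2 cells with an ARE-driven luciferase reporter; % of control where 0% means no effect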). In a few lines:
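Attachment 6 hr at 37 C, then compound versus DMSO vehicle for 16 hr in ARE-luc HepG2 cells (1% dialyzed FBS); luminescence recorded 30 min after ONE-Glo addition at room temperature.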

The nature of experiment [16]: MultiTox-Fluor Cytotoxicity Assay - LYMP1-002 - Live Cells (AID 955).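 Also: cells exposed to compound for 16 hours; % is scaled to controls: 0 for no effect and ±100 for the full control effect.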 The procedure, abridged:
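Cytotoxicity in the human lymphoblastoid line LYMP1-002 is measured as loss of live-cell protease activity after 16 h treatment in complete culture medium. AC50 is derived from Hill-equation fits of qHTS concentration-response data.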

Experiment [17] in a line: Cell Viability - LYMP2-009 (AID 968).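 Also: cells exposed to compound for 24 h at 37 °C; 0% = DMSO alone and the full-kill end = tetraoctylammonium bromide at 92 µM; nearly all actives have a fitted effect of over 55% in size.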
Experiment [18] can be described thus: Cell Viability - LYMP2-025 (AID 976).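 Also: cells exposed to compound for 24 h at 37 °C; plate controls were DMSO only for no effect and tetraoctylammonium bromide control for full effect.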 The procedure, abridged: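 In qHTS format, LYMP2-025 lymphoblastoid cells in complete culture medium received compound for 24 hr; ATP-based CellTiter-Glo signal gave viability, with AC50 derived by Hill equation.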
Experiment [19] can be described thus: qHTS assay for small molecule activators of the p53 signaling pathway (AID 651743; active = well fitted activation curve with a large enough effect in the signal ratio, not every such curve was filed as active; the % refers to the signal ratio; also: potency is read from the fitted curve at half-maximal effect; as to activation: % of control where 0% means no effect). Conditions: HCT-116 p53RE-bla, beta-lactamase FRET ratio, 16 h; activation: stronger effect = higher value. In a few lines: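 Screen for p53 pathway agonists uses stably transfected p53RE-bla HCT-116 cells, 4,000 per well, treated 16 h at 37 C with compounds in DMSO.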
Experiment [20] can be described thus: qHTS assay for small molecule agonists of the antioxidant response element (ARE) signaling pathway measured by Nrf2-dependant transcriptional activity - cell viability counter screen (AID 720653; active = well fitted curve in the direction sought with a large enough effect in the repeat runs; an effect the other way counts as inactive or inconclusive; also: % is scaled to controls: 0 for no effect and ±100 for the full control effect). As to conditions: ARE-bla HepG2 viability, CellTiter-Glo ATP luminescence, 16 h; stronger effect = lower value. The procedure, abridged: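 Cytotoxicity counter screen: intracellular ATP quantified by CellTiter-Glo luminescence in the same ARE-bla HepG2 plates, after 16 h compound exposure and a 2 h beta-lactamase substrate step.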

Vitamin D3 receptor (Homo sapiens), sequence (P11473 whole entry, looked up): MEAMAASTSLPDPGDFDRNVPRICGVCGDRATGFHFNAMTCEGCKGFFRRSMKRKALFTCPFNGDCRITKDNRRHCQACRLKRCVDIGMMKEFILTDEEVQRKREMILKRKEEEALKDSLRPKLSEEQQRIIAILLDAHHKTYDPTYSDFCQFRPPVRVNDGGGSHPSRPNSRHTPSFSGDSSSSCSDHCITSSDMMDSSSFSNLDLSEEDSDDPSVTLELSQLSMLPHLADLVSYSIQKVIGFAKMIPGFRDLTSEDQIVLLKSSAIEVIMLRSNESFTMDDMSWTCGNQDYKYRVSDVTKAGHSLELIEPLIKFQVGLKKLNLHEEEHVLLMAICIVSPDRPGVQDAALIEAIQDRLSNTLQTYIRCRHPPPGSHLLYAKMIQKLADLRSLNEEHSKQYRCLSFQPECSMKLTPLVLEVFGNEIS
Nuclear receptor ROR-gamma (Homo sapiens), sequence (P51449 whole entry, looked up): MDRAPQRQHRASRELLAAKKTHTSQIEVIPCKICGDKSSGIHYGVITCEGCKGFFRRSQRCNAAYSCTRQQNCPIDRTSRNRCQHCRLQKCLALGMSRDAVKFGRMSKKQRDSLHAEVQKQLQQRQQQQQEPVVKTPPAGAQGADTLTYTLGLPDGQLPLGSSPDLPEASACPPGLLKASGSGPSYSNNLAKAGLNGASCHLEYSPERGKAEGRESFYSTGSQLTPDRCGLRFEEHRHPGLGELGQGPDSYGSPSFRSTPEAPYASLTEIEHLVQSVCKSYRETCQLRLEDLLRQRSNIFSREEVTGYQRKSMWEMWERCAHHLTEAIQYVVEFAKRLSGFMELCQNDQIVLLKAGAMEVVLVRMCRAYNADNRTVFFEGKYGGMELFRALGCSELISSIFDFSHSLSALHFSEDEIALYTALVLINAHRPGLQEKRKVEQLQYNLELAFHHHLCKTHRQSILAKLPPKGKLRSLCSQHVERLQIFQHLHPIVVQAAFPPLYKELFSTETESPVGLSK

Take `CC1CC(=O)O1` (stereo not given): the Potency result in [1], in experiment [6], in experiment [7], in [8], in experiment [9] and in experiment [10] was “inactive” each time. In addition, the Potency result in [11], in [13], in experiment [14] and in [15] was “inactive” each time. For the same compound, the call in experiment [2], in experiment [3], in experiment [4] and in experiment [12] was inactive. Besides, the caspase-3 activation in experiment [5] is -0.671%.
Regarding `CC(C)(C)C(O)(CCc1ccc(Cl)cc1)Cn1cncn1` (stereo not given), the Potency entry in [1], in experiment [6], in experiment [7], in [8], in experiment [17] and in experiment [10] was “inactive” throughout. Moreover, the Potency result in [18], in experiment [11] and in experiment [13] was “inactive” throughout. In addition, the outcome in [2], in [4], in experiment [16] and in experiment [12] was inactive. Besides, in experiment [19], the activation was -3.53% and -2.93%. Besides, in [20], the max response is -4.58% and -0.482%.
On to `[O-][Cl+]O`, for which the Potency result in [1], in experiment [6], in [7], in experiment [8], in experiment [17] and in [9] was “inactive” in each case. In addition, the Potency result in experiment [10], in experiment [18], in experiment [11], in experiment [13] and in [14] was “inactive” each time. Also, the compound was called inactive in experiment [2], in experiment [3], in experiment [4], in experiment [16] and in [12]. Moreover, the caspase-3 activation in [5] is 1.6%. In addition, in experiment [19], the activation was 0.903%. Besides, in experiment [20], the max response was 3.42%.
For the compound `CCC[N+](=O)[O-]`, the Potency entry in [1], in experiment [6], in [7], in experiment [8], in [17] and in [9] was “inactive” throughout. In addition, the Potency entry in [10], in [18], in experiment [11], in experiment [13], in experiment [14] and in [15] was “inactive” each time. Further, the call in [2], in experiment [4], in [16] and in [12] was inactive. Besides, in experiment [19], the activation was -0.809%.
Turning to `CCCCNC(=O)n1c(NC(=O)OC)nc2ccccc21`, the compound was classed as inactive in experiment [2], in experiment [3], in experiment [4], in experiment [16] and in [12]. Besides, the caspase-3 activation in [5] was -2.55%. The Potency entry in [6], in [17], in experiment [9], in experiment [10], in experiment [18] and in experiment [11] was “inactive” throughout. For the same compound, the Potency result in experiment [13] and in experiment [14] was “inactive” each time. For the same compound, the Potency in experiment [19] is 14.1 µM (active). In addition, in [20], the max response was 2.42% and 7.38%.
As to `O=Cc1ccc(Cl)cc1Cl`, the Potency entry in [1], in experiment [6], in experiment [7], in experiment [8], in [9] and in [10] was “inactive” each time. For the same compound, the Potency entry in [18], in experiment [11], in [13], in experiment [14] and in [15] was “inactive” throughout. For the same compound, the result in experiment [2], in [3], in experiment [4], in experiment [16] and in [12] was inactive. Further, in experiment [5], the caspase-3 activation is -1.13%. For the same compound, the activation in experiment [19] is -1.2%. Moreover, the max response in [20] was 1.04%.
Regarding `Cc1ccc(N)cc1C`, the Potency result in experiment [1], in experiment [7], in experiment [8], in [10], in [18] and in experiment [11] was “inactive” throughout. In addition, the Potency entry in [13] and in [14] was “inactive” in each case. Also, the call in [2], in experiment [3], in [4] and in experiment [12] was inactive. For the same compound, in experiment [5], the caspase-3 activation is 0.308%. In addition, in experiment [19], the activation is -1.62%. In [20], the max response is -7.17%.
For the compound `O=[N+]([O-])c1cccc2c([N+](=O)[O-])cccc12`, the compound was called inactive in experiment [2], in experiment [3], in experiment [4] and in [16]. Moreover, the caspase-3 activation in [5] is -0.427%. The Potency entry in [6], in [7], in [9], in experiment [10], in experiment [18] and in experiment [11] was “inactive” throughout. For the same compound, the Potency entry in experiment [13] and in [14] was “inactive” throughout. In [20], the max response was 5.81%.
